In the library only some 1.2% were active in any assay of this set; here they are far more common.
LRH-1 inv ag = inverse agonists of human LRH-1 (NR5A2); O00482; HEK293T StAR-luciferase reporter, LRH-1 transfected, 24 h; inhibition, % at 3.6 µM; 0.13% of 360,000 active; AID 602396;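 active = inhibition above the mean inhibition of all tested compounds plus 3 SD, cut at about 73% in these data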;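 also: 0% = DMSO wells and 100% = reporter-only cells lacking LRH-1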
Gli-Sufu block = blocks Gli-Sufu signaling in a luciferase reporter. Sufu-KO-LIGHT fibroblasts, Gli luciferase reporter luminescence. inhibition, % at 5 µM. 0.74% of 340,000 active. AID 588413;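 active = inhibition above about 55%, limit read from the data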;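 also: 0% = DMSO-treated cells and 100% = wells with medium but no cells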
SRC2 inh = inhibits human steroid receptor coactivator 2. Q15596. HEK293 GAL4-SRC2 luciferase reporter, luminescence. inhibition, % at 9 µM. 0.17% of 370,000 active;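 active = inhibition above the mean inhibition of all tested compounds plus 3 SD, set per campaign, cut at about 52% in these data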;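 also: 0% = DMSO treated cells and 100% = cells given Gossypol at 36 µM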
NCOA3 inh = human NCOA3 inhibition; Q9Y6Q9; HEK293 GAL4-SRC3 luciferase reporter, luminescence; inhibition, % at 3.6 µM; 0.17% of 360,000 active; AID 588352;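 active = inhibition above a per-campaign cutoff, the mean of all compounds plus 3 SD, cut at about 60% in these data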;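 also: 0% = DMSO-treated cells and 100% = gossypol-treated cells at 36 µM; higher means less SRC3-driven luciferase light from the GAL4 reporter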
Target sequence (Q9Y6Q9 whole entry, looked up, the tested form may be a part): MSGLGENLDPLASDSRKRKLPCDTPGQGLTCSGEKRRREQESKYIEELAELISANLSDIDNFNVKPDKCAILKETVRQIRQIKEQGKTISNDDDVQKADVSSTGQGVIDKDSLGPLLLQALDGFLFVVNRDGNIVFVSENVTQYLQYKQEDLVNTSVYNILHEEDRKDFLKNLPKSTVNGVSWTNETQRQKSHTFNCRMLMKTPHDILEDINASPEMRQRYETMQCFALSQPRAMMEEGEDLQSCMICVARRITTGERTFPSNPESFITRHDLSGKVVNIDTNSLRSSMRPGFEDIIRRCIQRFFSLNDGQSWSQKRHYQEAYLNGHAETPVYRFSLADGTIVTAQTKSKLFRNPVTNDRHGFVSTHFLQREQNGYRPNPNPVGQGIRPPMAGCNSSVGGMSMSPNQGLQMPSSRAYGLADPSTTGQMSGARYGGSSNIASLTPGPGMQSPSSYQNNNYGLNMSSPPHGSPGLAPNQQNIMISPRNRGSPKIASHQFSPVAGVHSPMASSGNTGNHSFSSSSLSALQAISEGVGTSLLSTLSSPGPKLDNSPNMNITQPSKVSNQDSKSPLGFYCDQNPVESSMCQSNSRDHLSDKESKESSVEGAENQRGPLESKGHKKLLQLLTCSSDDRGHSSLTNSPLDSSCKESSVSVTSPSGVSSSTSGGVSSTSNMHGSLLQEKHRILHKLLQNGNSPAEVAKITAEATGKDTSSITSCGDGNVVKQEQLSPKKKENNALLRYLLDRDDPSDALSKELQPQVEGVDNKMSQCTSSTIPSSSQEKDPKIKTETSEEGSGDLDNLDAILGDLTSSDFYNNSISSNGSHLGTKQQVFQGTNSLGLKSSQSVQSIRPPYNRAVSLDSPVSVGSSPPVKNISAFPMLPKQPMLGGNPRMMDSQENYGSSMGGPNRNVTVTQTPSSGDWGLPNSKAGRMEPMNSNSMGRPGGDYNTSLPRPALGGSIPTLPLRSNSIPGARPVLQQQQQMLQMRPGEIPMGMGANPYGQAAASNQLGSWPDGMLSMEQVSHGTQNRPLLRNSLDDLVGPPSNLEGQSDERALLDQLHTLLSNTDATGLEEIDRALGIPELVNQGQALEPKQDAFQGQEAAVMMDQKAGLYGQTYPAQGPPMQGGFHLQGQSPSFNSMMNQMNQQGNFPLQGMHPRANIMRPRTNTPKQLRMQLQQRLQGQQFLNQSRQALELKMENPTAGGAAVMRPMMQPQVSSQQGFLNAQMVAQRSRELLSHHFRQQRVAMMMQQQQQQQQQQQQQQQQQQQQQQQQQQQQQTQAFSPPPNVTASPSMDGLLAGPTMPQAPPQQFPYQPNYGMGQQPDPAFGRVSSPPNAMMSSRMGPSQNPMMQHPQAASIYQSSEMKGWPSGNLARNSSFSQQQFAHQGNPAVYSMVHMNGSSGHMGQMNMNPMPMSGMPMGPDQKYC
NCOA1 inh = inhibitors of human steroid receptor coactivator 1 (SRC1); Q15788; HEK293 GAL4-SRC1 luciferase reporter, luminescence; inhibition, % at 3.6 µM; 0.12% of 360,000 active;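 active = inhibition above the campaign mean plus 3 SD, with each screening campaign given its own cutoff, cut at about 60% in these data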;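 also: 0% = DMSO treated cells and 100% = gossypol at 36 µM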
NR2F2 inh = blocks human COUP-TFII nuclear receptor. 0.7% of 370,000 active. P24468. HEK293T NGFI-A luciferase reporter, luminescence. AID 686940. inhibition, % at 8.6 µM;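 active = inhibition above a per-plate cutoff, mean inhibition of test wells between control levels plus 3 SD, cut at about 38% in these data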;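 also: cells cotransfected with COUP-TFII expression vector driving the NGFI-A reporter; 0% = median of COUP-TF2 test wells and 100% = reporter-only cells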
Gal4-VP16 ctr = counter-screen for COUP-TFII antagonists: inhibitors of VP16. HEK293 Gal4-VP16 luciferase reporter, luminescence. inhibition, % at 8.5 µM. shares compounds with NR2F2 inh. 25% of 2,500 active; in the data active = inhibition above about 13%
NR2F2 inh conf = COUP-TFII (NR2F2) inhibition, confirmation assay | shares compounds with NR2F2 inh | HEK293 NGFI-A luciferase reporter, luminescence | inhibition, % at 8.5 µM | 45% of 2,500 active | AID 687008;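 active = mean inhibition over three repeats above a set limit taken from the earlier primary screen, cut at about 38% in these data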;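 also: 100% = cells given the luciferase reporter alone without the COUP-TF2 vector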
An asterisk follows results filed as active; / = not tested or not shown.

SMILES	LRH-1 inv ag	Gli-Sufu block	SRC2 inh	NCOA3 inh	NCOA1 inh	NR2F2 inh	Gal4-VP16 ctr	NR2F2 inh conf
COc1ccccc1OCC(=O)Nc1ccncc1	1	1	-14	-24	-15	-2	/	/
CSc1ccc(C(=O)C2CCCN(C(=O)CCc3c(C)nn(C)c3C)C2)cc1 (stereo not drawn)	25	39	20	11	7	58*	-2	34
COCC1CCN(C(=O)c2cc(COc3cccc4cnccc34)on2)CC1	24	42	37	43	24	53*	-4	37
CCn1c(C)[n+](Cc2ccccc2)c2ccc(Cl)cc21	-2	27	11	6	14	-5	/	/
c1ccc2cc3[nH]c(CNc4nc(N5CCOCC5)nc5c4ncn5-c4ccsc4)nc3cc2c1	/	/	/	/	/	63*	12	42*
O=C(NC1CCCCC1)C(c1ccco1)N(CCc1ccccc1)C(=O)C(F)(F)F (stereo not drawn)	-5	0	-30	18	-16	2	/	/
Clc1cccc(CNc2nc(-c3ccccn3)nnc2-c2ccccc2)c1	/	/	/	/	/	38*	1	-34
Cc1ccc(C)c(OCc2cc(C(=O)NC3CCN(Cc4ccccc4)CC3)no2)c1	22	48	24	1	-6	48*	1	21
CC1CCN(C2=NC(=O)/C(=C/c3ccccc3F)S2)CC1	29	12	54*	44	28	63*	-117	-46
N=c1c2c(-c3ccccc3)c(-c3ccccc3)n(Cc3ccco3)c2ncn1CCCO	16	19	7	48	43	-4	/	/
CCOc1ccc(C(=O)Cc2ccccc2)cc1	-57	-28	-52	-46	-54	-48	/	/
C=CCNc1nc2c(c(=O)n(C)c(=O)n2C)n1CC	14	2	0	9	-6	3	/	/
COc1ccc(CCNC(=O)c2ccc(CS(=O)(=O)c3ccc(Cl)cc3)o2)cc1OC	31	2	15	25	11	49*	1	27
CC1CCCN(S(=O)(=O)c2cc(C(=O)NCCc3ccc(S(N)(=O)=O)cc3)ccc2Cl)C1 (stereo not drawn)	33	11	31	20	7	64*	7	39*
Cc1nn(C)c(C)c1NC(=O)COc1ccc(Cl)cc1Br	25	14	13	23	4	51*	4	50*
Cc1cc(C)nc(NC(=NCCc2c[nH]c3ccccc23)NC(=O)Nc2ccc(Cl)cc2)n1	8	31	10	16	16	9	/	/
CCCOC(=O)c1ccc(OCC(O)Cn2c(C)nc3ccccc32)cc1 (stereo not drawn)	23	29	22	10	16	39*	-43	30
CCC[C@H]1[C@@H](NC(=S)Nc2ccccc2Cl)CC[C@@]23CCCN2C(=O)CCC[C@@H]13	/	/	/	/	/	-7	/	/
CCOCCCNC(=O)c1cc(C)nn1-c1ccccc1	16	3	-7	5	-12	11	/	/
C=CCN(CC#Cc1ccccn1)Cc1ccc(OC)cc1OC	/	/	-1	/	/	1	/	/
O=C(CN1C(=O)S/C(=C\c2ccccc2)C1=O)NNC(=O)c1ccccc1O	6	4	11	-3	-13	6	/	/
C[n+]1ccc(/C=C/c2c[nH]c3ccc(F)cc23)cc1	15	16	-9	-8	18	38*	5	24
O=C(NCc1ccccc1)[C@@H]1CCCN1C(=O)[C@H]1CCCN1C(=O)c1cccs1	/	/	3	/	/	11	/	/
c1ccc(CCNc2nc(-c3ccccn3)nc3ccccc23)cc1	63	7	-18	33	16	50*	-13	32
NC(=O)c1ncn([C@@H]2O[C@H](C(=O)N[C@H](Cc3c[nH]c4ccccc34)C(=O)N3CCN(C(=O)N4CCOCC4)CC3)[C@@H](O)[C@H]2O)n1	/	/	-10	/	/	10	/	/
SMILES	LRH-1 inv ag	Gli-Sufu block	SRC2 inh	NCOA3 inh	NCOA1 inh	NR2F2 inh	Gal4-VP16 ctr	NR2F2 inh conf
Cc1c(F)cccc1NS(=O)(=O)c1ccc2c(c1)c(=O)n(C)c(=O)n2C	-6	6	-5	-11	5	0	/	/
CCCCN=C(N)NC(=O)c1ccccc1	/	/	-33	/	/	-8	/	/
Nc1cc[n+](CC(=O)c2ccc3c(c2)OCCO3)cc1	40	18	30	17	-10	40*	-3	16
CC(c1ccccc1)n1cc(C(=O)N2CCCC2)nn1 (stereo not drawn)	/	/	-42	/	/	7	/	/
Cc1ccc(-c2cc(N)n[nH]2)cc1	9	-25	-33	-27	-1	5	/	/
COc1ccc(C=Cc2ccc3ccccc3n2)c(OC)c1	-21	/	12	4	-6	47*	-30	27
O=C(Nc1cccc(S(=O)(=O)NC2=NCCCCC2)c1)c1ccc(Cl)cc1	24	25	16	7	-5	43*	-7	10
Cc1cccc(-n2nc(C(=O)c3ccco3)cc(-c3nc4ccccc4[nH]3)c2=N)c1	-22	44	-22	-1	6	-9	/	/
Cc1nc(SCc2cccc(C(=O)O)c2)nc2c1CCCC2	-43	-5	53*	-47	-48	52*	23*	4
COC(=O)C1=C(C)N(Cc2ccc(C(F)(F)F)cc2)C(=NCc2ccccc2)NC1c1cccc(Cl)c1 (stereo not drawn)	/	/	-1	/	/	-8	/	/
O=S(=O)(c1ccc2ccccc2c1)N1CCN(C(=S)Nc2ccc(F)cc2)CC1	10	14	-3	3	13	10	/	/
O=S(=O)(c1cccc2cccnc12)N1CCC(c2cn3ccccc3n2)CC1	/	/	-10	/	/	13	/	/
c1csc(CNc2ncnc3sccc23)c1	41	47	15	26	22	63*	11	46*
Cc1ccc(C)c(N2CCN(C(=O)CCS(=O)(=O)c3ccc4c(c3)NC(=O)CO4)CC2)c1	30	12	40	37	28	42*	5	23
CC(=O)Nc1ccc(S(=O)(=O)N2CCN=C2SCc2ccc([N+](=O)[O-])cc2)cc1	21	28	16	27	13	48*	1	22
COc1cc(CC(=O)OCC(=O)Nc2sccc2C(N)=O)cc(OC)c1OC	9	35	22	8	5	43*	-14	3
O=[N+]([O-])c1cc(S(=O)(=O)NCCN2CCOCC2)ccc1Sc1nnnn1-c1ccccc1	-15	15	32	57	6	-3	/	/
